Pf Dd2 inh = qHTS Primary assay for Inhibitors of Plasmodium falciparum Dd2 growth in vitro | Potency, µM (doses to about 28.9 µM), for the others: at the highest dose activity, negative = inhibition, actives largely listed as inhibitors | AID 1347417, 2020 | 120,000 tested, 4.3% active | P. falciparum Dd2 growth, SYBR Green, 72 h; active = well fitted inhibition curve with a large enough effect;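 note: plate controls were DMSO vehicle for no effect and reference drug for full effect; nearly all actives have a fitted effect of over 65% in size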
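Readout: SYBR Green fluorescence, 485 nm excitation, 535 nm emission, after ~16 h lysis at 37C. Before that, Dd2-infected red cells (2.5% hematocrit) grew 72 h with compound, 29 uM top final concentration.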
Starred values were filed as active, the others as inactive; i = inactive; [ ] = dose if it differs, or a comment. The entries come from a sample that favours hits as a whole. Potency is the fitted concentration of half-maximal effect.

SMILES	Pf Dd2 inh
O=C(NC1CCCCC1)c1cc(Nc2ccccc2)nc2ccccc12	2%
Cc1oc2ccn(Cc3ccccc3F)c(=O)c2c1C(=O)N1CCN(c2ccccc2)CC1	-22%
COc1cc(CNCCCO)ccc1OCC(O)CN1CCSCC1 (centres undefined)	-13%
CCOCCn1nc(C)cc1-c1nc(-c2ccc(C)nn2)no1	-27%
COc1cc(Cl)ccc1C(=O)N1[C@@H]2CC[C@H]1CC(NC(=O)c1ccncc1)C2 (some centres undefined)	0%
CC1=C[C@@H](CN2CCN(CCO)CC2)[C@H](C(C)C)C[C@H]1Cc1nnc(-c2ccc([N+](=O)[O-])cc2)o1	2.5µM*
CCOC(=O)c1cn(C2CN(S(=O)(=O)Cc3ccc(Cl)cc3)C2)nn1	-27%
Cc1ccccc1Cn1c(=O)n(CC2CCC(C(=O)N3CCC(C)CC3)CC2)c(=O)c2sccc21 (centres undefined)	11µM*
CC(=O)N1CC2(CCN(Cc3cccc(C(N)=O)c3)C2)Cc2ccccc21 (centres undefined)	-18%
Cc1nc2c(c(-c3ccc(Cl)cc3)n1)CCN(C(=O)c1ccccc1C)CC2	-15%
COc1ccc(-c2noc([C@@H]3C[C@H](NCc4ccccn4)CN3C)n2)cc1	10µM*
O=C(c1cccc(F)c1F)N1CCOc2ccc(CN3CCN(c4ccccn4)CC3)cc2C1	-2%
COc1ccc(CNC(=O)c2cc3c(n2C)CCN(Cc2ccccc2)C3)cc1OC	-26%
O=C(NCc1ccc(F)cc1)c1cc(C2CC2)nc2onc(C3CCCNC3)c12 (centres undefined)	8.9µM*
N#Cc1cc2c(=O)n3ccccc3nc2n(-c2nnc(SCc3ccccc3)s2)c1=O	i
COc1cc(NC(=O)N2CCCC(Cn3cnc4cccnc43)C2)cc(OC)c1OC (centres undefined)	i
CCNC(=O)N(C1CC1)C1CCOC2(CCN(C(=O)NCc3ccc(C)cc3)CC2)C1 (centres undefined)	-2%
CN1CCCC2(CCN(S(=O)(=O)c3ccc(F)c(F)c3F)C2)C1=O (centres undefined)	-24%
NC(=O)C1CCN([C@H]2[C@@H]3OC[C@@H](O3)[C@@H](NCc3ccc(F)cc3)[C@@H]2O)CC1	-17%[44.1 µM]
CCOc1ccc(NC(=O)Cn2cc(C(=O)c3ccccc3)c3ccccc32)cc1	26%
c1ccc(-n2nccc2CN2CCC3(CCNCC3)C2)cc1	-24%
COc1cc(OC)c(C2C=C(c3ccc(C)cc3)Nc3c(C(=O)Nc4ccccc4)cnn32)cc1OC (centres undefined)	10µM*
O=C(NC1CCN(c2cc(-c3ccc(F)cc3)[nH]n2)C1)c1cccc(F)c1 (centres undefined)	i
Cc1n[nH]c(C)c1CNC(=O)C1CCCCC(=O)N1 (centres undefined)	13%
Cc1ccc2oc(-c3ccc(NC(=O)c4cccc(F)c4)c(C)c3)nc2c1	37%
SMILES	Pf Dd2 inh
Cc1ccc(C(=O)N2CCn3c(nnc3C3CCCNC3)C2)cc1 (centres undefined)	6%[44.1 µM]
COc1ccccc1C(=O)N1CCC(O)(c2ccccc2)[C@H](N(C)C)C1 (some centres undefined)	i[5.79 µM]
O=C1CCCCC(C(=O)N2CCc3ccccc3C2)N1 (centres undefined)	-8%
O=C1CCN(S(=O)(=O)c2ccccc2)CCCN(C2CCCCCC2)CCN1	10µM*
CCCc1ccc(S(=O)(=O)N2CCN(C3CCN(CCC(C)C)C3=O)CC2)cc1 (centres undefined)	5.6µM*
COc1ccc(-c2ccc3ccccc3n2)c(OC)c1OC	-25%
O=C(c1ccc2c(c1)OCO2)N1CCN(C2CCNCC2)C(=O)C1	-4%
CC(=O)Nc1ccc(NC(=O)c2ccc3c(c2)N(Cc2cccc(Cl)c2)C(=O)c2ccccc2S3=O)cc1 (centres undefined)	11µM*
CC(=O)N1Cc2ccccc2CC2(CCCN2CC2CCOCC2)C1 (centres undefined)	-11%
Cc1ccc(-c2cc3c(ccn3C)c(C(=O)NCc3cccnc3)n2)cn1	i
COc1cc(F)cc(-c2ccc(COc3ccc4c(cnn4CCC(=O)O)c3)cc2)c1	-18%[44.1 µM]
O=CN1CCCC(n2cnc3cccnc32)C1 (centres undefined)	3%[44.1 µM]
NCCC1CCN(C(=O)Nc2ccccc2F)CC1	-19%
CNC(=O)N1CCC(Cc2noc(-c3ccncc3)n2)C1 (centres undefined)	23%
CCOc1ccc(CC(=O)NC2CCN(c3cc(-c4cccs4)[nH]n3)C2)cc1OCC (centres undefined)	i
CC1(C)[C@H](Cc2cc(COc3ccccc3)on2)C[C@@H]1NC1CCOCC1	10µM*
CC[C@H]1CN(S(=O)(=O)c2ccc(OC)cc2)CC[C@H]1CC(=O)NCCN1CCOCC1	-8%
O=C(C[C@@H]1CCNC[C@@H]1Cc1cc(COc2ccccc2)on1)NC1CCCCC1	-12%[44.1 µM]
Cc1noc(-c2cccc(OC3CN(C(=O)NC4CCCCC4)C3)c2)n1	57%[5.79 µM]
CNC(=O)[C@@H]1C[C@@H](n2cc(CN(C)C(=O)Nc3ccc(F)cc3)nn2)CN1	-3%
CCO[C@H]1CN(C(=O)Cc2c(C)nn(-c3ccccc3)c2C)C[C@@H]1O	2%
Cc1ccc(CNC(=O)[C@H]2CN(Cc3ccccc3)C[C@H]2C(=O)O)o1	11%
